Common to all, as to assay: NCI-60 one-dose screen, 48 h (100 = growth as untreated, 0 = no growth, -100 = all killed)
Settings in all cases: 10 µM unless noted

Assay [1] deals with DU-145 prostate.
Assay [2] has as its system K-562 leukemia.
Assay [3] concerns MALME-3M melanoma.
Assay [4] relates to MDA-MB-231 breast.
In assay [5] the test system is SF-268 CNS.
For assay [6], the system named is SF-295 CNS.
Assay [7] relates to SF-539 CNS.
Assay [8] deals with UACC-257 melanoma.
Assay [9] has as its system M14 melanoma.
For assay [10], the system named is HCT-15 colon.
Assay [11] has as its system HT29 colon.
Assay [12] concerns SNB-75 CNS.
Assay [13] relates to SNB-19 CNS.
Assay [14] concerns U251 CNS.
Assay [15] has as its system PC-3 prostate.
Assay [16] concerns SK-MEL-5 melanoma.
The subject of assay [17] is UACC-62 melanoma.
The test system of assay [18] is LOX IMVI melanoma.
The subject of assay [19] is SK-MEL-28 melanoma.
Assay [20] has as its system RXF 393 renal.

Structures are written as SMILES. The panel holds about 83,000 compounds, 20% with a hit somewhere; the sample as a whole holds those more often.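 Cells were grown in 96-well plates and exposed to the test compound at a single concentration for 48 hours; results are reported as percent growth, with values below 10 considered active.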 Values without a mark were called inactive. The source made the active and inactive calls.

As to `CC1=NN(c2cccc(S(N)(=O)=O)c2)C(=O)C1`, the growth was 100% in [1]; 99.4% in assay [2]; 89.9% in assay [3]; 97.1% in [4]; 91.6% in [5]; 87.8% in [6]. The growth in [7] was 91.5%; in assay [8], 124%; in assay [9] it was 95.3%; in assay [10] it was 111%; in assay [11], 104%; in assay [12], 82.7%. Further, the growth was 90.4% in [13]; 101% in assay [14]; 80.1% in [15]; 92.8% in [16]; 89.7% in [17]; 96.3% in assay [18]. In addition, the growth in assay [19] is 111%.
For `CCc1ccc2c(c1)N(CCO)C1=C(C(=O)OC1)C2c1cccc(Cl)c1` (centres undefined), the growth in assay [1] is 11.3%; in assay [2] it was 13.3%; in [4], 30.8%; in [20] it was 10.1%; in assay [5] it was 44.9%; in assay [6], -15.6% (active). Also, the growth in [7] was -12.6% (active); in assay [8], 62.2%; in assay [9], 4.38% (active); in assay [10], 15.9%; in [11], 4.49% (active); in assay [12], 18.9%. Moreover, the growth in assay [13] is 36.4%; in [14], 18.1%; in [15] it was 28.8%; in [16] it was 32.1%; in [17] it was 21.8%; in assay [18], 44.3%. Besides, the growth in assay [19] was 50.3%.
For `COC(=O)C1(C)COP(=O)(NC23CC4CC(CC(C4)C2)C3)OC1` (centres undefined), the growth in assay [1] was 95.4%; in assay [2] it was 106%; in assay [4], 119%; in [20] it was 107%; in assay [5], 104%; in [6], 104%. Further, the growth is 110% in assay [7]; 101% in assay [8]; 104% in assay [9]; 101% in assay [10]; 100% in [11]; 94.9% in assay [12]. In addition, the growth in [13] was 104%; in assay [14], 99.5%; in [15], 94.6%; in assay [16], 99.9%; in assay [17] it was 109%; in assay [18], 98.2%. The growth in assay [19] is 98.7%.
Consider `CCCCN(CCCC)CCC(=O)c1ccc(OC)c2ccccc12`, for which the growth in assay [1] was 79.4%; in [2], 67.1%; in assay [3], 124%; in [4], 106%; in assay [5], 95%; in assay [6] it was 100%. The growth was 87% in assay [7]; 86.4% in [8]; 104% in assay [9]; 99.7% in [10]; 98% in assay [11]; 97.7% in assay [12]. Besides, the growth in assay [13] is 87%; in assay [14] it was 86.7%; in assay [15] it was 84.7%; in [16], 101%; in assay [17] it was 93.5%; in assay [18], 78.9%. The growth in [19] was 154%.
For `Cc1[nH]n(C(=O)c2ccncc2)c(=O)c1N=Nc1ccc(O)c(C(=O)O)c1`, the growth is 132% in assay [1]; 91.1% in assay [2]; 94.2% in assay [3]; 94% in assay [4]; 106% in assay [5]; 100% in assay [7]. Moreover, the growth is -14.1% (active) in assay [8]; 114% in [9]; 112% in assay [10]; 115% in assay [11]; 89.9% in assay [12]; 116% in [13]. The growth in assay [14] was 119%; in assay [15], 102%; in assay [16] it was 106%; in assay [17] it was 96.2%; in assay [18], 75.7%; in assay [19], 109%.
In the case of `O=C1OCC2=C1C(c1ccc(Cl)c(Cl)c1)c1cc3c(cc1N2CCO)CCC3` (centres undefined), the growth in assay [1] is 7.85% (active); in assay [2] it was 19.7%; in [4], 8.3% (active); in [20], 21%; in [5], 44.3%; in assay [6], -9.42% (active). Besides, the growth in assay [7] is -10.2% (active); in assay [8] it was 60.2%; in assay [9], 12.1%; in assay [10] it was 13.4%; in [11] it was 3.94% (active); in [12], 18%. Also, the growth is 32.5% in [13]; 16% in assay [14]; 25.5% in assay [15]; 30% in assay [16]; 13.7% in assay [17]; 32.8% in [18]. Also, the growth in assay [19] was 47.3%.
Regarding `COc1ccc(/C(=C\c2ccc3c(c2)OCO3)C(=O)Nc2nc3ccc(F)cc3s2)cc1OC`, the growth in assay [1] was 98.2%; in [2], 101%; in assay [4] it was 109%; in [20], 111%; in assay [5], 98.5%; in assay [7], 96.3%. The growth in [8] is 112%; in [9], 94.3%; in [10], 108%; in [11] it was 95.3%; in assay [12], 90.9%; in [13], 109%. Moreover, the growth in [14] is 96.2%; in assay [15], 88.2%; in assay [16] it was 104%; in [17] it was 108%; in [18] it was 101%; in assay [19], 102%.
Consider `CC(=O)[C@@]1(O)[C@H](C)C[C@H]2[C@@H]3C=C(C)C4=Cc5c(cnn5-c5ccccc5)C[C@]4(C)[C@H]3[C@@H](O)C[C@@]21C`, for which the growth in assay [1] was 54.6%; in assay [2], -60.9% (active); in [3], 41.8%; in assay [4], 26.1%; in assay [5], 27.9%; in assay [6] it was -49.1% (active). Besides, the growth in assay [7] was -21.8% (active); in [8] it was 54.6%; in [9], 43.7%; in [10] it was -27.9% (active); in [12], 40.4%; in [13], 70.2%. The growth is 6.52% (active) in assay [14]; 1.78% (active) in [15]; 38.1% in assay [16]; 1.84% (active) in [17]; 4.75% (active) in [18]; 43.6% in assay [19].

Values taken from PubChem BioAssay (NCI).
